Measured values reported in the supplement of paper PMC6555819.

Assays:
Assay in all cases: PBM binding z-score (relative to random genomic background probes); higher = stronger binding; sequences stand for … in GC…GCGATTGACAGCGTAGAATGAAGG
[1] = tested on: FXR:RXRa (NR concentration 270 nM, RXRa partner concentration 90 nM)
In short: (§1)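 On custom Agilent 4×180K arrays, double-stranded probes with 34-nt variable regions carried direct-repeat seeds, single-nucleotide variants, half-site ablations or random human genomic background. Ligand-free nuclear receptor dimers were applied for 1 h, and binding was read with antibodies against each partner (one per run). Binding z-scores come from regression-normalized fluorescence, with the random background probes as reference.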

[2] = tested on: LXRa:RXRa (NR concentration 270 nM, RXRa partner concentration 90 nM)
In short: as §1

[3] = tested on: LXRa homodimer (NR concentration 270 nM)
In short: as §1

[4] = tested on: LXRb:RXRa (NR concentration 270 nM, RXRa partner concentration 90 nM)
In short: as §1

[5] = tested on: LXRb homodimer (NR concentration 270 nM)
In short: as §1

[6] = tested on: PPARa:RXRa (NR concentration 270 nM, RXRa partner concentration 90 nM)
In short: as §1

[7] = tested on: PPARg:RXRa (NR concentration 180 nM, RXRa partner concentration 90 nM)
In short: as §1

[8] = tested on: PPARg:RXRa 270nM:90nM, anti-RXR (NR concentration 270 nM, RXRa partner concentration 90 nM)
In short: as §1

[9] = tested on: PPARg:RXRa 30nM:10nM, anti-RXR (NR concentration 30 nM, RXRa partner concentration 10 nM)
In short: as §1

[10] = tested on: PPARg:RXRa 90nM:30nM, anti-RXR (NR concentration 90 nM, RXRa partner concentration 30 nM)
In short: as §1

Sequence	PBM binding z-score [1]	PBM binding z-score [2]	PBM binding z-score [3]	PBM binding z-score [4]	PBM binding z-score [5]	PBM binding z-score [6]	PBM binding z-score [7]	PBM binding z-score [8]	PBM binding z-score [9]	PBM binding z-score [10]
AGAATGAGGTTACTAAGATCAGGGAATTGCGGTC	1.46	1.24	-0.205	0.978	-0.137	2.62	2.35	2.48	0.629	1.7
CCTCGGACGACAACAGGAGGTCAGAGCTGCCAGA	0.715	1.65	1.91	1.42	0.113	1.73	0.478	-0.0139	-0.511	-0.34
TAGCCTAGGTCAGATCGGACCAGTATACGCTATA	1.36	1.26	-0.219	1.03	-0.138	1.99	0.959	0.981	-0.106	0.213
GATACAGGGTCAAGGCCGGAGTACGCGTATTGAT	6.13	4.13	0.0137	3.51	-0.495	5.66	5.78	5.32	1.81	3.85
AGAATGAGGTTAAAATCAGGGAAACAGAATACAT	2.65	2.59	0.234	2.08	0.345	3.69	2.3	2.46	0.879	1.7
GTAACGAGGGCAAGTTGATAGCAGAGTTTGATGG	0.832	0.576	-0.256	0.49	0.052	1.9	1.29	1.19	0.279	0.807
TCTATTAGTTGATTATGGCAACCGAAACAGCGGA	0.958	0.726	0.306	0.64	1.08	0.209	0.113	1.91	4.11	3.45
TCGAGTAGATTAGTCGGGGCATTCAGCCAACATA	-0.148	-0.282	-0.477	0.225	-1.13	-0.142	-0.45	0.0888	0.947	0.374
GCTTGTAGATCAAGGTTAAGCAAGACTAAGCTAA	0.263	0.428	-0.624	0.0406	-0.925	1.77	1.05	1.94	0.405	1.6
ATCTGTAGGTAACCAAGTTCAGTGAATGCCGAAC	0.276	0.775	0.477	0.549	0.153	1.05	0.635	0.922	0.0596	0.358
TCATATAGGTAAACAGGTGAAAGTGCGTAAGTTA	1.13	1.29	0.37	1.13	0.114	3.19	4.88	5.09	4.64	5.1
TTACCAAGGTGAATGTCGTTGATCCCTCTGTAGA	0.755	0.993	-0.247	0.681	-0.413	1.51	0.279	1.04	0.788	0.922
CAAACTAGGTGACGAAAGGTCAAAGTCGAATGAC	5.48	6.5	5.58	5.5	2.04	6.16	8.73	7.47	4.53	7.2
AGTCAAAGTTCATCTACGTAACGTAAGATATGCT	6.79	6.21	5.33	3.97	1.6	4.77	6.55	6.3	3.58	5.65
CCTCCTGGGCCACGAAAGGTCATTGATTCAGTGA	3.25	5.1	4.52	4.15	-0.0448	4.14	1.39	2.94	0.283	2.02
ATCTCTAGGTAACCAAGTTCAGTGAATGCCGAAC	0.707	1.04	0.708	0.638	0.763	1.33	0.617	0.913	0.376	0.682
AGAACGAGGGCAATGAGTTAATAGCACGGGTGGC	0.223	0.22	-0.363	-0.11	-0.589	1.34	1.56	1.23	-0.12	0.528
CCTAGCACGCCAGGGTCACTCAAGCATTTCGCTT	1.59	1.52	-0.519	1.79	-1.1	2.81	0.36	0.763	-0.35	-0.137
GCAGACAGGTGAAACGCACGTAACTCAGGGTGGC	-0.552	-0.392	-0.524	-0.277	-0.898	0.511	0.771	0.0365	-0.437	-0.223

Sequence	PBM binding z-score [1]	PBM binding z-score [2]	PBM binding z-score [3]	PBM binding z-score [4]	PBM binding z-score [5]	PBM binding z-score [6]	PBM binding z-score [7]	PBM binding z-score [8]	PBM binding z-score [9]	PBM binding z-score [10]
CCTGCTAGGTCTTGGTCAGCTAATCTACAGTATG	-0.4	-0.437	-0.451	-0.509	-0.639	-0.469	-0.371	-0.599	-0.683	-0.872
CCAGACAGGTGAGAAGGTAACCCAGCCTCGATTA	0.179	0.277	-0.0873	0.148	0.023	0.739	0.689	0.473	-0.12	0.118
CCGACTGGGGCAACGTTACCATAACGCACAGCCA	-0.667	-0.521	-0.397	-0.465	-1.01	0.0876	1.64	0.667	-0.502	-0.136
ATCTCTAGGTAAAGAAAGTTCAGTGAATGCAAAT	0.762	4.7	1.94	1.58	0.904	1.38	0.409	0.933	0.542	0.768
CCTTGTTGGTCAGGAGGTCACACACCGGATATGA	3.65	3.45	2.55	3.64	0.947	4.07	3.37	3.8	1.66	2.83
CCTACTGCGCCACGAAAGGTCATTGATTCAGTGA	3.86	5.05	5.64	4.54	2	4.35	1.08	3.21	0.979	1.98
ATACCAAGGTGATCGAGAGGTCGTTGATACTAAC	1.97	1.51	0.71	1.37	0.0291	1.72	0.979	1	0.238	0.545
CGTCAAAGTTCGAGGTAACGTAACAGAAAGCAGC	1.32	1.25	0.0429	0.91	-0.403	1.74	1.36	1.98	0.481	1.36
AGAATGAGGTTACCAAAGATCTGGGAAACGCTTG	1.57	2.23	-0.414	1.23	-0.401	3.4	2.74	2.37	0.756	1.91
TAGCCTAGGTCATTCAGGTGCCAGTATAGAAAGC	4.93	3.74	0.777	2.77	0.913	3.55	1.87	2.27	0.493	1.54
GCTAGTTGGTCAGTAAAGGGTCACACACCGGTCG	2.1	2.52	1.36	2.63	0.0328	3.36	1.72	2.79	0.505	1.89
CCTACTGGGCCATCAGGTCATAGATATCAACGTT	1.22	0.89	0.812	1.18	-0.323	2.72	3.22	3.9	1.86	3.15
ATCTCTAGGTAAAGTCCAGTGAAAGATCGATAGA	0.403	0.465	0.0712	-0.241	1.11	0.175	0.232	0.48	0.421	0.165
TATACAGGGTCAACGGCCAGAGTACGAATGTCGA	6.91	5.76	2.15	4.65	2.1	5.54	6.79	6	3.43	5.19
CGTCCAACGTCATAGGAGGTCAGTGAAGACAGAT	1.79	2.71	0.999	1.63	-0.234	2.09	0.683	0.77	0.184	0.231
GCTACTAGGTCAGGTTGGTCAGCTAACGGGTACG	1.47	0.811	0.0315	0.809	0.129	2.66	4.12	3.52	0.868	3.19
CTAACGAGGGCATGAGTTGATAGCAAATGCCGAT	0.543	0.409	-0.604	0.119	-0.182	1.54	1.71	2.02	0.704	1.51
CCTAGTTGGTCGAGGTCACACACGCTATAGGTAC	4.44	4.08	2.35	3.65	0.632	4.31	2.86	3.39	0.788	2.21
TCTCGGAGGACACGAAAGGTCGGAGCTCGACATC	1.02	1.14	-0.0519	0.48	-0.636	1.51	0.269	1.36	1.93	1.73
